Assay [1] can be described thus: NCI Yeast Anticancer Drug Screen. Data for the rad50 strain (AID 155).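 Note: 0% = growth of vehicle-only cultures of the same strain.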 Conditions: S. cerevisiae rad50 strain growth inhibition; at 50.0 µM; hits give high values. The procedure, abridged:
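Genetically altered yeast (DNA repair pathway); compound treatment; growth inhibition vs vehicle ctrl.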

Assay [2] is described as follows: NCI Yeast Anticancer Drug Screen. Data for the mec2-1 strain (AID 157). Conditions: S. cerevisiae mec2-1 strain, at 50.0 µM, hits give high values. The procedure, abridged:
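Using mec2-1 yeast: add compound, measure growth, express inhibition versus vehicle-treated cultures.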

Assay [3] is described as follows: NCI Yeast Anticancer Drug Screen. Data for the sgs1 mgt1 strain (AID 161).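 Note: 0% = growth of cultures given vehicle only.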 Conditions: S. cerevisiae sgs1 mgt1 strain, at 50.0 µM, hits give high values. The procedure, abridged: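 This yeast growth screen uses a strain with defined DNA-repair lesions; compound-treated growth is compared with vehicle-treated growth.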
A short description of assay [4]: NCI Yeast Anticancer Drug Screen. Data for the cln2 rad14 strain (AID 165).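 Note: 0% = growth equal to vehicle treated cultures.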 Conditions: S. cerevisiae cln2 rad14 strain, at 50.0 µM, hits give high values. The procedure, abridged: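 Yeast strain cln2 rad14, bearing defects in cell cycle control and DNA repair, serves as the test system; values reflect growth inhibition compared with vehicle.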
The nature of assay [5]: NCI Yeast Anticancer Drug Screen. Data for the bub3 strain (AID 167). Conditions: S. cerevisiae bub3 mutant strain, at 50.0 µM, hits give high values. The procedure, abridged:
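Yeast carrying a defined mutation is treated with each compound, and growth is compared with that of vehicle-exposed cells to give inhibition.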

A short description of assay [6]: NCI Yeast Anticancer Drug Screen. Data for the mlh1 rad18 strain (AID 175). Conditions: S. cerevisiae mlh1 rad18 strain growth inhibition; at 50.0 µM; hits give high values. The procedure, abridged: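 Steps: expose repair-defective yeast to compound; measure growth; express inhibition against vehicle-treated controls.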

Structures are written as SMILES. This is part of a sample that, as a whole, favours compounds with a hit. Of some 79,000 tested, about 15% had one in any assay. A number with no mark means an inactive call. The source made the active and inactive calls. Cut-off read from the data, not from the text of the source: active = growth inhibition above about 70%; inactive = the rest.

Regarding `O/N=C1/C(=C/c2ccccc2)CCCC1C(NO)c1ccccc1` (stereo not given), the growth inhibition in assay [1] is 27.9%; in assay [2], 10.2%; in assay [3], 27.2%; in assay [4] it was 28.1%; in assay [5], 17.1%; in assay [6] it was 57.6%.

Take `CN(C)c1nc(=NCc2cccs2)ss1`: the growth inhibition in assay [1] is 71.2% (active); in assay [2] it was 46.3%; in assay [3] it was 77.5% (active); in assay [4] it was 45.2%; in assay [5], 60.5%; in assay [6] it was 65.7%.

Consider `O=C(/N=C1\N=Nc2nc(C(C(=O)c3cccc([N+](=O)[O-])c3Cl)c3nc4n(c3O)/C(=N/C(=O)Nc3ccc(Cl)cc3)N=N4)c(O)n21)Nc1ccc(Cl)cc1` (stereo not given), for which the growth inhibition is 9.35% in assay [1]; -8.2% in assay [2]; 5.25% in assay [3]; -6.65% in assay [4]; 0.7% in assay [5]; 7.1% in assay [6].

As to `COC(=O)c1ccc(OC(=O)Nc2cccc(C(C)=O)c2)cc1`, the growth inhibition in assay [1] was 14.2%; in assay [2], 14.9%; in assay [3] it was 10.6%; in assay [4], -9.2%; in assay [5], 12.7%; in assay [6], 34.8%.

Take `CN(Cc1cnc2nc(N)nc(N)c2n1)c1ccc(C(=O)NC(CCC(=O)OC(C)(C)C)C(=O)O)cc1` (stereo not given): the growth inhibition is 13.7% in assay [1]; 32.4% in assay [2]; 4.5% in assay [3]; -20.1% in assay [4]; -2.55% in assay [5]; -1.2% in assay [6].

As for `Cc1c[n+]2c(C)cccc2n1C`, the growth inhibition in assay [1] is 10.9%; in assay [2], 27.9%; in assay [3] it was 27.1%; in assay [4] it was -26.2%; in assay [5], -8.05%; in assay [6], 3.65%.

Turning to `CC(=O)OC1C=CC2Oc3ccc(C)cc3C1(C)O2` (stereo not given), the growth inhibition was 12.8% in assay [1]; -4.05% in assay [2]; 14.4% in assay [3]; 28.2% in assay [4]; 23.6% in assay [5]; 34.9% in assay [6].

Regarding `O=C1NC(=S)SC1=C1CCCCC1`, the growth inhibition in assay [1] was 22.9%; in assay [2] it was 42.5%; in assay [3], 41.6%; in assay [4] it was 34.5%; in assay [5], 37.9%; in assay [6], 28.2%.

Consider `O=C1C=C(C2CCCCC2)C(=O)c2ccccc21`, for which the growth inhibition in assay [1] is 17%; in assay [2] it was 2.6%; in assay [3], 15.4%; in assay [4], 18.3%; in assay [5] it was 58.5%; in assay [6], 10.3%.

`O=C(O)c1c(I)cc(I)c(O)c1I`: the growth inhibition is -1% in assay [1]; -13.5% in assay [2]; 1.75% in assay [3]; 7.65% in assay [4]; 10.9% in assay [5]; -6.9% in assay [6].

For the compound `Cc1nc2ccccc2nc1CC(=N)c1ccccc1`, the growth inhibition in assay [1] was 24.2%; in assay [2] it was 15.8%; in assay [3], -5.85%; in assay [4], 5.1%; in assay [5] it was 35.7%; in assay [6], 17.8%.

Take `O=C(CSc1nnc(Cc2ccccc2)o1)Nc1cccc([N+](=O)[O-])c1`: the growth inhibition in assay [1] was 20.6%; in assay [2], 5.1%; in assay [3], 12.1%; in assay [4], -10.3%; in assay [5] it was -8.4%; in assay [6], -17%.

`COc1cc2c(cc1OC)C(Cc1cc(Br)c(OC)c(OC)c1)=[N+](C)CC2`: the growth inhibition in assay [1] is 1.65%; in assay [2] it was 4.4%; in assay [3], -12.4%; in assay [4], 9.65%; in assay [5], 1.05%; in assay [6] it was 11.2%.

Take `CCCCSCCOC(=O)C1C2CCC(O2)C1C(=O)O` (stereo not given): the growth inhibition in assay [1] was 19.5%; in assay [2] it was -3.85%; in assay [3], 0.1%; in assay [4], 13.4%; in assay [5], -1.25%; in assay [6], 13.8%.

Turning to `COc1ccc(OC)c2c(NCCNCCO)cc(NCCNCCO)nc12`, the growth inhibition in assay [1] was 15.2%; in assay [2], -4.75%; in assay [3] it was -15.7%; in assay [4], 0%; in assay [5], -3.2%; in assay [6], 7.5%.

On to `COc1ccc(/C=N/N2CN(C(C)C(=O)O)C(C)(O)N=C2N)cc1OC` (stereo not given), for which the growth inhibition was -14.2% in assay [1]; -33.8% in assay [2]; -20.7% in assay [3]; -8.95% in assay [4]; -25.6% in assay [5]; -50.8% in assay [6].

As to `O=C(O)C1CCCC2C(O)CCC(O)C12` (stereo not given), the growth inhibition in assay [1] was -10.4%; in assay [2], -15.4%; in assay [3], -1.85%; in assay [4] it was -12.9%; in assay [5], -7.2%; in assay [6] it was -34.1%.

Consider `OCC1OC(c2scc3c(=S)nc[nH]c23)C(O)C1O` (stereo not given), for which the growth inhibition is -5.9% in assay [1]; -13.7% in assay [2]; -9.45% in assay [3]; 19.6% in assay [4]; 12.6% in assay [5]; -11.2% in assay [6].

As for `CC(C)/C=C1\CCC(CN2CCCC2)C1=O` (stereo not given), the growth inhibition in assay [1] was 61.5%; in assay [2], 34.6%; in assay [3], 48.5%; in assay [4], 44.5%; in assay [5], 40.7%; in assay [6], 63.5%.

Take `Cc1ccc(C)c(N2C(=O)C(=O)C(c3nc4ccccc4s3)/C(=N/NC(=O)NN)C2=O)c1` (stereo not given): the growth inhibition was 1.9% in assay [1]; 14.1% in assay [2]; -5.75% in assay [3]; -2.55% in assay [4]; -2.1% in assay [5]; -16.9% in assay [6].
